Assay results from PubChem BioAssay AID1159580 (chemical genetic matrix, 2015).
“And” between values parts separate entries of the source, which are not always exact repeats. Equal entries are not always repeated. About 2,000 (36%) of roughly 5,500 compounds were called active. Roughly 18% stayed inconclusive and do not appear here. Rule as the data show it: active = normalized growth mostly below about 0.91 (no sharp cut-off); inconclusive = no clear call, values can overlap the other calls; inactive = mostly above about 0.92. The list shows a part of the results.

Assay: chemical genetic growth profiling, strain panel (AID 1159580);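 also: tested at 20 µM; growth read once vehicle control cultures reached saturation at 30 °C; 1 = growth at the plate median or of vehicle wells; lower values mean less growth of the strain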
Details: S. cerevisiae deletion strains, growth OD

Measured: normalized growth

CC(C)[C@@H]1CC[C@@H](C)CC1=O
inactive: locus YAL013W, strain DEP1, hits give low values 1.01 | locus YAL021C, strain ccr4, hits give low values 0.945 | locus YAL026C, strain drs2, hits give low values 1.01 | locus YAL030W, strain snc1, hits give low values 0.998 | locus YBL061C, strain skt5, hits give low values 0.993 | locus YBR009C, strain hhf1, hits give low values 0.981 | locus YBR021W, strain FUR4, hits give low values 0.98 | locus YBR023C, strain chs3, hits give low values 0.993 | locus YBR171W, strain sec66, hits give low values 0.986 | locus YBR229C, strain ROT2, hits give low values 1.01 | locus YBR231C, strain swc5, hits give low values 0.988 | locus YBR279W, strain paf1, hits give low values 0.994 | locus YCL011C, strain gbp2, hits give low values 0.967 | locus YCL016C, strain dcc1, hits give low values 0.978 | locus YCL029C, strain bik1, hits give low values 1.01 | locus YCL061C, strain MRC1, hits give low values 0.997 | locus YCL069W, strain vba3, hits give low values 0.99 | locus YCR088W, strain abp1, hits give low values 0.997 | locus YDL005C, strain med2, hits give low values 0.998 | locus YDL035C, strain GPR1, hits give low values 1.02 | locus YDL040C, strain nat1, hits give low values 1 | locus YDL074C, strain BRE1, hits give low values 1.02 | locus YDL101C, strain DUN1, hits give low values 1.02 | locus YDL134C, strain PPH21, hits give low values 1.02 | locus YDL185W, strain tfp1, hits give low values 1.01 | locus YDL192W, strain arf1, hits give low values 1.02 | locus YDR001C, strain nth1, hits give low values 1.01 | locus YDR069C, strain doa4, hits give low values 1.01 | locus YDR101C, strain arx1, hits give low values 1.01 | locus YDR137W, strain rgp1, hits give low values 1 | locus YDR150W, strain NUM1, hits give low values 1.02 | locus YDR159W, strain sac3, hits give low values 0.996 | locus YDR162C, strain NBP2, hits give low values 1.04 | locus YDR195W, strain ref2 0.976 | locus YDR297W, strain sur2, hits give low values 0.987 | locus YDR318W, strain mcm21, hits give low values 0.998 | locus YDR334W, strain swr1, hits give low values 0.993 | locus YDR335W, strain msn5, hits give low values 0.987 | locus YDR388W, hits give low values 1 | locus YDR392W, strain spt3, hits give low values 0.963 | locus YDR502C, strain sam2, hits give low values 1.01 | locus YEL003W, strain gim4, hits give low values 0.995 | locus YEL037C, strain rad23, hits give low values 0.982 | locus YEL061C, strain CIN8 (second series), hits give low values 0.989 | locus YEL061C, strain CIN8, hits give low values 1 | locus YER015W, strain faa2, hits give low values 0.984 | locus YER016W, strain bim1, hits give low values 0.991 | locus YER110C, hits give low values 1.01 | locus YER111C, strain swi4, hits give low values 1 | locus YER155C, strain BEM2 (second series), hits give low values 0.99 | locus YER155C, strain BEM2, hits give low values 0.998 | locus YER167W, strain BCK2, hits give low values 1.02 | locus YFR010W, strain ubp6, hits give low values 0.996 | locus YGL078C, strain dbp3, hits give low values 1 | locus YGL086W, strain mad1, hits give low values 1.01 | locus YGL167C, strain pmr1, hits give low values 0.992 | locus YGL173C, strain kem1, hits give low values 0.999 | locus YGL227W, strain vid30, hits give low values 1 | locus YGL240W, strain doc1, hits give low values 1 | locus YGL248W, strain PDE1, hits give low values 1.02 | locus YGL253W, strain hxk2, hits give low values 0.992 | locus YGR078C, strain PAC10, hits give low values 1.02 | locus YGR135W, strain pre9, hits give low values 1.01 | locus YGR229C, strain SMI1, hits give low values 1.05 | locus YGR252W, strain gcn5, hits give low values 1.03 | locus YHR013C, strain ard1, hits give low values 0.979 | locus YHR027C, strain rpn1, hits give low values 1 | locus YHR030C, strain SLT2, hits give low values 1.01 and 0.977 | locus YHR079C, strain IRE1 (second series), hits give low values 0.995 | locus YHR079C, strain IRE1, hits give low values 0.976 | locus YHR094C, strain hxt1, hits give low values 1.02 | locus YHR129C, strain ARP1, hits give low values 1.01 | locus YHR142W, strain chs7, hits give low values 0.968 | locus YHR200W, strain rpn10, hits give low values 1.01 | locus YIL066C, strain RNR3, hits give low values 1.04 | locus YIL073C, strain SPO22, hits give low values 1.06 | locus YIL125W, strain kgd1, hits give low values 1.02 | locus YIR030C, strain dcg1, hits give low values 1.01 | locus YJL092W, strain hpr5, hits give low values 0.989 | locus YJL095W, strain BCK1 (second series), hits give low values 0.978 | locus YJL095W, strain BCK1, hits give low values 1.06 and 0.982 | locus YJL115W, strain asf1, hits give low values 0.991 | locus YJL129C, strain trk1, hits give low values 1.01 | locus YJL134W, strain LCB3, hits give low values 1.01 | locus YJL154C, strain vps35, hits give low values 0.989 | locus YJL164C, strain tpk1, hits give low values 0.961 | locus YJL166W, strain qcr8, hits give low values 0.995 | locus YJL168C, strain set2, hits give low values 0.996 | locus YJL187C, strain SWE1 (second series), hits give low values 1.03 | locus YJL187C, strain SWE1, hits give low values 0.99 | locus YJR043C, strain POL32, hits give low values 1.02
